Screens as filed in PubChem BioAssay.
Hits are enriched below; roughly 1.8% of the tested compounds scored in any of these assays.
Mcl1 Bid PPI – Mcl-1/Bid interaction inhibition. TR-FRET Mcl-1/Bid-Dy647 peptide binding, 1536-well. inhibition, % at 21.7 µM. Q07820. 220,000 compounds, 0.97% hits. AID 1021;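 active means compounds that cut the binding signal by more than half at the single screening dose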;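 further: His-tagged Mcl-1 with europium anti-His antibody binding Bid BH3 peptide; 0% = Mcl-1 plus peptide wells and 100% = peptide-only wells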
Mcl1-Noxa inh – Mcl-1/Noxa interaction inhibition; TR-FRET Mcl-1/Noxa peptide binding, 2 h; Q07820; inhibition, % at 21.7 µM; AID 1022; 220,000 compounds, 1.5% hits;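 active means compounds that cut the protein-peptide binding signal by more than 50% relative to plate controls in a single-dose test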;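 further: His-tagged Mcl-1 with rhodamine Noxa BH3 peptide and terbium anti-His antibody; 0% = Mcl-1 plus Noxa peptide wells and 100% = peptide-only wells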
TLR4-MyD88 BLA – inhibitors of human TLR4-MyD88 binding; O00206+Q99836; HeLa CL3-4 TLR4/MyD88 BLA complementation, FRET ratio; inhibition, % at 8.4 µM; 200,000 compounds, 0.18% hits; AID 861; in the data active means inhibition above about 25%;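 further: 0% = vehicle and 100% = reference inhibitor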
Bim-Mcl-1 – human Bim-Mcl-1 interaction inhibition; Q07820; Bead-based flow cytometry, Bim peptide-Mcl-1 binding; inhibition, % at 10 µM; 190,000 compounds, 0.1% hits; AID 1009; in the data active means inhibition above about 40%;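 further: 0% = no compound tracer wells and 100% = peptide blocker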
TLR9-MyD88 block – blocks human TLR9 binding to MyD88 | CHO BLA complementation TLR9-MyD88, CCF4 FRET ratio | Q9NR96+Q99836 | 340,000 compounds, 0.21% hits | AID 504734 | inhibition, % at 4.98 µM;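 active means inhibition above the mean over all tested compounds plus 3 SD, cut at about 21% in these data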;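 further: 0% = DMSO only wells and 100% = clavulanate BLA inhibitor control wells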
NOD2 RIPK2 PPI – inhibitors of human NOD2-RIPK2 interaction. 360,000 compounds, 0.38% hits. AID 624267. CHO BLA complementation NOD2-RIPK2, CCF4 ratio. inhibition, % at 4.98 µM. O43353; in the data active means inhibition above about 21%;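 further: 0% = vehicle only and 100% = reference blocker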
Target sequence (O43353 whole entry, looked up): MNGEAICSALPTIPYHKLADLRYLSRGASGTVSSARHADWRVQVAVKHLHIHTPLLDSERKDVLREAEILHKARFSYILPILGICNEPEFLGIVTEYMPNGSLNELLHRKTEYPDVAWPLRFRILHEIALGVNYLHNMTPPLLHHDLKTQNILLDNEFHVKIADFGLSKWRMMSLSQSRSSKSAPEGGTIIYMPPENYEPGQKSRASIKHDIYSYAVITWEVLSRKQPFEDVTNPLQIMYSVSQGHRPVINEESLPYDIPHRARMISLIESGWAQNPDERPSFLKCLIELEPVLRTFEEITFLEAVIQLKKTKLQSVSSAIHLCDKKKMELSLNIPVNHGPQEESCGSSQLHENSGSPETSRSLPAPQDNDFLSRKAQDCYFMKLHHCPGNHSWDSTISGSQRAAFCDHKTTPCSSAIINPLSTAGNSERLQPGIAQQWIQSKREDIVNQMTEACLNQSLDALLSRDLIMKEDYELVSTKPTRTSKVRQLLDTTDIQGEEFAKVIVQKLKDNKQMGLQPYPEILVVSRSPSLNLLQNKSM
Numbers without * were called inactive; nt = no result shown.

SMILES	Mcl1 Bid PPI	Mcl1-Noxa inh	TLR4-MyD88 BLA	Bim-Mcl-1	TLR9-MyD88 block	NOD2 RIPK2 PPI
CCc1nc2oc3ccccc3c(=O)c2c(=O)n1-c1ccc(C)cc1	-19	54*	nt	nt	nt	-3
CC(=O)c1ccc2c(c1)C1C=CCC1C(c1ccncc1)N2 (stereo not drawn)	-37	51*	2	6	-2	-5
COCC(=O)Oc1c(Sc2ccccc2[N+](=O)[O-])c(C)nn1C(C)(C)C	-6	27	-5	1	-1	1
CCS(=O)(=O)N1CCN(C2CCC(c3ccccc3)CC2)CC1 (stereo not drawn)	54*	10	9	0	0	-2
CCC(=O)Nc1ccc(/C(C)=N\NC(=O)c2ccc(C)s2)cc1	-9	-5	-4	0	-9	1
COc1ccc(OCCOc2ccc(/C=C3\C(=N)N4N=C(C)SC4=NC3=O)cc2)cc1	nt	nt	nt	nt	-3	6
Cc1ccc(N=C2NC(=O)S/C2=C\c2ccco2)cc1	48	83*	5	0	-2	-11
COc1ccc(CN(C(=O)/C=C/C(=O)c2ccc(OC)cc2O)C(C(=O)NC2CCCCC2)c2ccncc2)cc1 (stereo not drawn)	-16	17	-28	-3	-9	4
O=C(CCC(=O)c1ccc(Oc2ccccc2)cc1)Nc1cccc(Cl)c1	98*	7	-3	-9	-2	-5
COCCCn1c(-c2ccco2)nc2ccccc2c1=O	5	13	-8	0	-10	-10
O=c1c(C(c2ccccc2)c2c(O)sc3ccccc3c2=O)c(O)sc2ccccc12	71*	53*	-5	-5	-8	-3
Cc1ccc(-n2c(-c3ccccc3)c[n+]3c2CCC3)cc1	-11	51*	0	-1	-13	-11
O=C(Cn1sc2ccccc2c1=O)NC12CC3CC(CC(C3)C1)C2	32	53*	-4	-15	21*	9
CN(c1ccc(F)cc1)S(=O)(=O)c1ccc2[nH]cc(C(=O)O)c(=O)c2c1	58*	12	-6	0	4	-4
COc1cc(/C=C(\C#N)c2nc3ccccc3s2)ccc1OCC(=O)Nc1ccccc1	78*	17	-6	0	7	-8
O=C1C(Cl)=C(Nc2ccccc2)C(=O)c2ccccc21	-51	10	-3	-6	-3	5
O=C(O)c1cccc(NC2=C(Cl)C(=O)c3ccccc3C2=O)c1	17	87*	-5	6	-6	2
CC(C)c1ccc(NC(=O)c2ccc3c(c2)C(=O)N(Cc2cccnc2)C3=O)cc1	nt	nt	nt	nt	0	-11
CCOc1ccc(-c2nnc(-c3ccccc3)n2-c2ccccc2)cc1	61*	-122	-10	3	-7	2
O=c1nc(/C=C/c2cccn2-c2ccc([N+](=O)[O-])cc2)cc(C(F)(F)F)[nH]1	-63	57*	6	0	0	-3
O=[N+]([O-])/C=C/c1c(OCc2ccccc2)ccc2ccccc12	12	-2	13	-5	27*	82*
CN1CCc2c(sc(NC(=O)C3CCCN3S(=O)(=O)c3ccc(Cl)s3)c2C(N)=O)C1 (stereo not drawn)	nt	nt	nt	nt	-1	3
Cc1nnsc1S(=O)c1ccc(Cl)cc1 (stereo not drawn)	nt	nt	nt	nt	3	-6
CCN1CCN(C(=O)c2ccc(COc3cccc(Cl)c3)o2)CC1	nt	nt	nt	nt	-3	-10
Cc1ccc2nc3sc(C(=O)Nc4c(C)[nH]c(=O)[nH]c4=O)c(N)c3cc2c1	-37	56*	12	-1	0	-3
SMILES	Mcl1 Bid PPI	Mcl1-Noxa inh	TLR4-MyD88 BLA	Bim-Mcl-1	TLR9-MyD88 block	NOD2 RIPK2 PPI
Cc1ccc(CC(=O)NCCCc2ccccc2)cc1	-26	-1	1	0	-4	-2
COc1ccc(OC(=O)c2ccncc2)cc1	99*	6	4	0	-11	-1
CCOC(=O)c1c(-c2ccccc2)csc1NC(=S)NC	-58	55*	0	-11	-8	-1
O=C(O)c1[nH]c2ccccc2c1C=NCc1ccccc1Cl	89*	-5	2	0	6	4
Cc1cccc(Cn2c(N3CCc4ccccc4C3)nc3c2c(=O)[nH]c(=O)n3C)c1	1	63*	-3	1	-5	2
C#CCOCCOCCOCCNc1nc(N2CCN(C(=O)[C@H](Cc3cc4ccccc4[nH]3)n3cc([C@@H](N)CC(C)C)nn3)CC2)nc(N2CCN(C(=O)[C@H](Cc3cc4ccccc4[nH]3)n3cc([C@@H](N)CC(C)C)nn3)CC2)n1	75*	54*	3	0	3	-8
COc1cc(OC)c(S(=O)(=O)Nc2ccc(C(=O)O)cc2)cc1S(=O)(=O)Nc1ccc(C(=O)O)cc1	nt	nt	nt	nt	-2	3
O=c1c2c(-c3ccco3)csc2nc(SCc2cn3cccnc3n2)n1-c1ccccc1	-7	27	-5	0	-5	-4
CC(NC(=O)NC1CCCCC1)C(c1cccs1)N1CCN(c2ccccc2)CC1 (stereo not drawn)	92*	-7	-1	0	-3	-7
CC(=O)N(Cc1ccccc1C)c1cccc(C)c1C	-7	-5	10	0	3	5
O=S1(=O)CC(N2CCCCC2)CN1C1CCCCC1 (stereo not drawn)	nt	nt	nt	nt	nt	1
CCCC1(C(=O)OCC)NC(c2cc(OC)c(OC)c(OC)c2)C2C(=O)N(CC)C(=O)C21 (stereo not drawn)	-19	8	-11	81*	10	4
O=c1c(C(c2ccc(Br)cc2)c2c(O)nc3n(c2=O)CCCS3)c(O)nc2n1CCCS2	-33	6	nt	nt	-13	-3
CNC(=O)C[C@H]1C(=O)N(c2ccc(OC)cc2)C[C@@H]1C	nt	nt	nt	nt	6	-2
COc1cccc(/C=c2/s/c(=C(\C#N)C(=O)N3CCOCC3)n(-c3ccccc3)c2=O)c1	53*	43	0	3	0	7
Cn1c(CCCNC(=O)c2ccco2)nc2ccccc21	nt	nt	nt	nt	-2	-8
CCCn1c(N)c(N(CCOC)C(=O)c2cccc(S(=O)(=O)N3CCCc4ccccc43)c2)c(=O)[nH]c1=O	nt	nt	nt	nt	-12	-2
O=C(N=Nc1c(O)n(Cc2ccccc2)c2ccccc12)c1ccc(O)cc1	4	-6	1	-5	-1	-8
CC(=O)N1c2ccc(S(=O)(=O)N3CCCCC3)cc2CC1C(=O)NCc1ccccc1C (stereo not drawn)	nt	nt	nt	nt	1	-7
CCC(C)n1c(NC(=O)c2ccccc2)c(C#N)c2nc3ccccc3nc21 (stereo not drawn)	nt	nt	-34	nt	1	-4
O=C1N=c2ccccc2=C1c1c(O)n(-c2cccc(F)c2)[nH]c1=O	73*	102*	-7	-10	10	-1
Cc1cccc(Nc2nc3c(S(=O)(=O)c4ccccc4)nnn3c3ccccc23)c1	57*	-41	-6	-2	-6	-15
Cc1cc(/C=N/NC(=O)c2cccc([N+](=O)[O-])c2)c(C)n1-c1ccccc1	-13	27	-8	-1	8	-6
CN1CCN(S(=O)(=O)c2ccc(NC(=O)Cc3ccc([N+](=O)[O-])cc3)cc2)CC1	nt	nt	nt	nt	-6	-10
O=C(Nc1ccc(N2CCOCC2)cc1)c1ccc(Cl)nc1	-34	-7	-4	-3	6	1
Cc1cc2nc3ccc(=[N+](C)C)cc-3sc2cc1N	-76	51*	nt	nt	0	3
Cc1cc(NC2C3CC4CC(C3)CC2C4)n2nnnc2n1 (stereo not drawn)	76*	27	-2	0	-10	-4
Cc1cccc(C)c1NC(=O)C(CCc1ccccc1)n1c(=O)c(-c2ccccc2)nc2ccccc21 (stereo not drawn)	nt	nt	nt	nt	nt	11
